LASV entry inh – qHTS for Inhibitors of binding or entry into cells for Lassa Virus | Potency, µM (top dose mostly 37.9 µM), inactives show at the top dose activity change, negative = inhibition, usual class: inhibitors | hit rate 1.2% among 300,000 | Lassa virus pseudotype entry inhibition, cell reporter; calls by dose curve; tested in HEK293 cells; also: potency is read from the fitted curve at half-maximal effect; % is scaled to controls: 0 for no effect and ±100 for the full control effect; nearly all actives have a fitted effect of over 50% in size
FMDV inh – High Throughput Screening for Foot and Mouth Disease Virus Antivirals; FMDV antiviral cell-based qHTS; Potency, µM (top dose mostly 57.9 µM), without a hit: top-dose activity change, negative = inhibition, most hits filed as inhibitors; AID 1159524, 2015; hit rate 1.2% among 410,000; calls by dose curve; tested in HEK293T cells; also: read-out not given here; potency is read from the fitted curve at half-maximal effect; % is scaled to controls: 0 for no effect and ±100 for the full control effect; nearly all actives have a fitted effect of over 45% in size
HCV inh – qHTS Assay for Inhibitors of Hepatitis C Virus (HCV) | hit rate 3.4% among 340,000 | Potency, µM (highest dose often 41.8 µM), for the others: at the top dose activity change, negative = inhibition, hits mostly inhibitors | Huh7.5.1 HCVcc-Cre infection, luciferase reporter, 44 h; active = well fitted inhibition curve with a large enough effect; inconclusive = small, poorly fitted or top-dose-only effect, or another doubt; inactive = no such curve, though single readings can be large or run the other way; also: potency is read from the fitted curve at half-maximal effect; % is scaled to controls: 0 for no effect and ±100 for the full control effect
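Infectious HCV cell culture screen: compound-treated cells (1,000/well, pre-plated 4 h) are infected with HCVcc-Cre at roughly 0.5 moi and grown 44 h. Infection is quantified by luciferase signal after 15 min substrate incubation at room temperature.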
Marburg entry inh – qHTS for inhibitors of binding or entry into cells for Marburg Virus. Marburg virus pseudotyped entry inhibition, cell reporter. hit rate 1.8% among 300,000. Potency, µM (series often up to 37.8 µM), for inactives: at the top dose activity change, negative = inhibition, most hits filed as inhibitors; calls by dose curve; tested in HEK293 cells; also: potency is read from the fitted curve at half-maximal effect; % is scaled to controls: 0 for no effect and ±100 for the full control effect
Shiga toxin inh – A qHTS for Small Molecule Inhibitors of Shiga Toxin; Vero cells, Shiga toxin protein synthesis inhibition reporter; hit rate 9.2% among 290,000; inhibition, % at 38.7 µM; in the data active = inhibition mostly above about 28%, no sharp cut-off; inactive = mostly below about 43%; also: 0% is about no effect
CHX counter – Cycloheximide Counterscreen for Small Molecule Inhibitors of Shiga Toxin. AID 2314, 2010. cell reporter, cycloheximide protein synthesis inhibition counterscreen. hit rate 12% among 300,000. max response, %; in the data active = max response mostly above about 13%, no sharp cut-off; inactive = mostly below about 14%; also: read at 38.3 µM for the half of the compounds with a filed dose; 0% is about no effect
* = called active by the depositor; ? = inconclusive; . = no result given; + = active, no number; [ ] = remark or other dose. Hits are enriched below; roughly 13% of the tested compounds scored in any of these assays.

SMILES | LASV entry inh | FMDV inh | HCV inh | Marburg entry inh | Shiga toxin inh | CHX counter
COc1ccccc1OCc1ccc(C(=O)NN)o1 | . | 5% | 0% | . | 42* | 19*
Cc1ccnc(N2C(=O)c3ccccc3C2Nc2ccccc2Cl)c1 (stereo unspecified) | . | -20% | -16% | . | 29* | 9
COc1ccc(C)cc1NC(=O)C(CCSC)NS(=O)(=O)c1ccc2c(c1)oc(=O)n2C (stereo unspecified) | 4%[46.1 µM] | 0% | . | . | . | .
CCOC(=O)c1ccc(NC2=CC(=O)C(=O)c3ccccc32)cc1 | ? | -3% | -16% | ? | 23 | 13
Cc1c(NC(=S)Nc2ccccc2C(F)(F)F)cccc1[N+](=O)[O-] | ? | -21% | 1% | -2% | -4 | 0
CN(c1ccc(O)cc1)c1nc(-c2ccccc2)cs1 | ? | 31% | -30% | ? | + | 62*
COc1ccc(C)cc1NC(=S)NC(C)c1ccc(OC)c(OC)c1 (stereo unspecified) | . | 24% | 11µM* | . | -7 | -1
O=S(=O)(c1ccccc1)N1CCC(O)(CSc2ccc(F)cc2)CC1 | ? | ? | 11µM* | ? | -5 | 13
CCC(C)N1C(=O)S/C(=C/c2ccc(N3CCOCC3)cc2C)C1=O (stereo unspecified) | ? | 12% | ? | -1%[46.1 µM] | 87* | 56*
Cc1nc(C)c(-c2ccc(SCc3ccc(Cl)cc3)nn2)s1 | . | -8% | ? | . | 9 | 2
COc1ccccc1Cn1c(=O)c2ccccc2n2c(Sc3ncnc4sccc34)nnc12 | ? | ? | 10µM* | ? | -16 | -1
COc1ccc(C(C)=O)cc1CC(C(=O)c1ccccc1)N(C)C (stereo unspecified) | -2% | 29% | -12% | ? | 5 | 22*
Cc1cccc(NC(=O)CN(C)S(=O)(=O)c2cccc3cccnc23)c1C | . | -30% | 1% | . | -2 | 2
CCOc1nc(C)ccc1-c1noc(-c2ccco2)n1 | 24%[14.3 µM] | 35% | -11% | 11% | 42 | 32*
CCOC(=O)C(=CNc1cc(Cl)c(-c2ccco2)c(Cl)c1)C(=O)OCC | . | -26% | 13µM* | . | -6 | -2
O=C(N/N=C/c1cccnc1)c1cccc(NC(=O)c2cccc(Br)c2)c1 | 6% | 3% | -20% | 2%[46.1 µM] | 11 | 14
CCNC1(C#N)CCN(Cc2ccccc2)CC1 | 2% | -18% | 8% | -1% | . | .
Cc1cc(=O)oc2cc(OCC(=O)Nc3c(C(C)C)cccc3C(C)C)ccc12 | -5%[46.1 µM] | -11% | . | . | . | .
O=C(Nc1c2c(nn1-c1ccccc1)CS(=O)(=O)C2)c1ccc2c(c1)OCO2 | -12% | 0% | . | 0% | -11 | -2
Cc1nc(C)c(-c2ccc(SCC(=O)Nc3cccc(F)c3)nn2)s1 | ? | ? | 14µM* | ? | 25 | 21
CCCCc1ccc(NC(=O)C2CCCC2)cc1 | ? | 37% | -10% | ? | . | .
COc1cc(OC)cc(C(=O)Nn2cc(C(=O)N3CCN(C)CC3)c3ccccc3c2=O)c1 | 11% | -7% | 8% | -7% | -4 | -4
COC(=O)c1sccc1NC(=O)/C=C/c1ccc(Cl)cc1Cl | 29% | 17% | 25% | ? | -5 | -2
O=C(NCCC1=CCCCC1)c1ccc(F)cc1 | 10µM* | ? | 1% | ? | + | 39*
CN1CCN(/N=C/c2nc(-c3cccc([N+](=O)[O-])c3)n3ccccc23)CC1 | -2% | ? | 16% | -9% | 13 | 11
SMILES | LASV entry inh | FMDV inh | HCV inh | Marburg entry inh | Shiga toxin inh | CHX counter
COc1cc(CNc2ccc3[nH]c(=O)[nH]c3c2)ccc1OCc1ccc(Cl)cc1 | . | 9% | ? | . | 45* | 29*
CN(C(=O)Nc1cccc([N+](=O)[O-])c1)c1ccccc1 | 12% | -5% | -22% | ? | . | .
CCn1c(SCc2nc(-c3ccc(Cl)cc3)no2)nnc1-c1ccco1 | -12% | ? | ? | 8% | -3 | -2
CCOc1ccc(/C=N/Nc2nc(N3CCCC3)nc(N3CCCC3)n2)cc1OC | ? | . | -27% | ? | -17 | 0
CC(=O)Nc1ccc(NC(=O)CSc2nc3ccccc3c(=O)n2CCCN2CCOCC2)cc1 | 8% | 7% | 26% | 3% | . | .
CCOC(=O)c1sc2ncn(/N=C/c3ccc(O)cc3)c(=O)c2c1C | -24%[46.1 µM] | ? | ? | -7%[46.1 µM] | 25 | 1
O=C(CSc1nc2ccccc2c(=O)n1CCCN1CCOCC1)Nc1cccc(S(=O)(=O)N2CCCCCC2)c1 | ? | -8% | 13µM* | ? | 2 | -4
COc1ccc(CCN(C)Cc2nc(-c3cnccn3)no2)cc1OC | . | 5.6µM* | 8% | . | -2 | 0
O=C(O)c1ccc(/C=C2\CCCc3c2nc2ccccc2c3C(=O)O)cc1 | -4%[46.1 µM] | 1% | 13% | ? | -8 | -3
CCN1CCN(CCCN(Cc2ccco2)C(=S)Nc2cc(Cl)ccc2C)CC1 | -22% | 6% | ? | -3%[46.1 µM] | -10 | -3
COc1ccc(-c2noc(CSc3nc(N)c(-c4ccccc4)c(=O)[nH]3)n2)cc1 | ? | -21% | ? | 5% | -4 | 1
COc1ccc(/C=N/n2c(-c3n[nH]c4c3CCC4)n[nH]c2=S)cc1 | -22% | -10% | 20% | 8% | -2 | -3
N#Cc1nc(-c2cccc3ccccc23)oc1NCCN1CCCCC1 | -8% | 5% | 11µM* | ? | 32 | 19
Nc1ccc2nn(-c3ccccc3)nc2c1 | 8% | 21% | -14% | 5%[46.1 µM] | 97* | 53*
CNC(=O)/C(C#N)=C/c1ccc(OCCOc2ccccc2)cc1 | . | 0% | -4% | . | 15 | 11*
Cc1ncoc1C(=O)N1CCCC(CCC(=O)NCc2ccccc2F)C1 (stereo unspecified) | ? | 10% | -2% | ? | 0 | -1
O=[N+]([O-])c1ccc(S(=O)(=O)Nc2cccc(-c3ccc(N4CCOCC4)nn3)c2)cc1 | ? | 18% | -5% | -11% | . | .
CC1Cc2nc(SCC(=O)NCc3ccco3)n(Cc3ccccc3)c(=O)c2S1 (stereo unspecified) | 3% | 24% | ? | 18% | 36* | 17
CCOc1ncccc1C(=O)Nc1cc(C(F)(F)F)ccc1N1CCOCC1 | . | -17% | -27% | . | . | .
CCOc1ccc(N(CC)C(=O)c2cc3c(s2)-c2ccc(Cl)cc2SC3)cc1 | ? | -21% | . | 9%[46.1 µM] | . | .
Cc1ccc(Nc2nc(C(=O)N3CCC(C(=O)NCCN4CCOCC4)CC3)cs2)cc1 | ? | 34% | 19% | 10% | 24 | 13
COc1ccc(Br)cc1CNC(=O)Cc1cccs1 | 5% | 54% | 6% | ? | 6 | 21*
COc1ccc(N2CCN(C(=O)c3ccc(-c4nc5ccccc5s4)o3)CC2)cc1 | . | ? | 10% | . | . | .

Screening results (PubChem BioAssay)
